Assay results reported in ChEMBL document CHEMBL4513216, “Probing the Open Global Health Chemical Diversity Library for Multistage-Active Starting Points for Next-Generation Antimalarials” (ACS Infect Dis, 2020).
In all, about 69,000 compounds went through this assay and about 8,600 (12%) showed an effect of 50% or more. This excerpt belongs to a sample that is enriched for strong results.

These compounds were tested on Plasmodium berghei (assay: Screen against P. berghei liver stage (PbLuc), transformed with Luciferase, at 10uM). Settings: tested at 10 uM.
Type: functional, HepG2

CCOCC1CCCN(C(=O)NCc2cn3c(C)cccc3n2)C1 (configuration not stated) was tested. Which INHIBITION did it give?
The INHIBITION was 21.6%.

Which INHIBITION does the source give for O=C(c1ccc(Cn2cc(Br)cn2)cc1)N1CCCC1 here?
Its INHIBITION is 53.5%.

With COc1ncc(C2(O)CCN(Cc3c(F)cccc3F)CC2)c(OC)n1 as the compound, how does the INHIBITION read?
Its INHIBITION is 53%.

For CC(=O)c1c(C)nn(S(=O)(=O)c2ccccc2)c1C, which INHIBITION is on record?
The INHIBITION was 49.3%.

Which INHIBITION does the source give for Cc1noc(C)c1CC(=O)N1CCCC(Cc2ccccn2)C1 (configuration not stated) here?
Its INHIBITION is -0.6%.

Which INHIBITION does the source give for CNc1cc2c(nn1)CCN(C(=O)c1ccc3c(c1)CCC3)C2 here?
Its INHIBITION is 27.4%.

Which INHIBITION does the source give for Cn1cc(C(=O)N2C[C@H]3CC(Oc4ccccc4)C[C@H]3C2)cn1 (some centres not stated) here?
Its INHIBITION is 3.92%.

Which INHIBITION does the source give for CC(C)OCCCN(CC(=O)N1CCNCC1)C(=O)c1ccc(F)cc1 here?
Its INHIBITION is 55.7%.

For O=C(c1ccncc1)N1CCC2(CC1)CC(Oc1cccnc1)CO2 (configuration not stated), which INHIBITION is on record?
Its INHIBITION is 35.8%.

COc1ccc(CN2CCCCCC2c2cccs2)c(O)c1 (configuration not stated) was tested. Which INHIBITION did it give?
Its INHIBITION is 4.35%.

For Cc1n[nH]c(C)c1C1COCCN1C(=O)c1ccc(Cl)o1 (configuration not stated), which INHIBITION is on record?
The INHIBITION was -0.482%.

Which INHIBITION does the source give for CCOCC1CN(Cc2cnn(C)c2)Cc2cnn(C)c21 (configuration not stated) here?
The INHIBITION was 35.7%.

O=C(c1ccccc1)N1CCC2(CCCN2c2ncccn2)CC1 was tested. Which INHIBITION did it give?
Its INHIBITION is -22.1%.

For Cc1nc2cc(=O)[nH]n2c(C)c1CC(=O)Nc1cnn(C(C)(C)C)c1, which INHIBITION is on record?
Its INHIBITION is 49.6%.

With CCS(=O)(=O)N1CCC2(CC1)CN(Cc1ccccn1)C(=O)CO2 as the compound, how does the INHIBITION read?
Its INHIBITION is 35.8%.

How did the INHIBITION turn out when CN1CCC(c2nnc3n2CCN(S(=O)(=O)c2ccccc2Cl)C3)CC1 was run?
Its INHIBITION is 10.75%.

For CCn1c(=O)c2cc(S(N)(=O)=O)ccc2n(CC)c1=O, which INHIBITION is on record?
Its INHIBITION is 2.84%.

Cc1ncsc1C(=O)NCCNC(=O)OC(C)(C)C was tested. Which INHIBITION did it give?
The INHIBITION was -7.93%.

Cc1ccc(CN2CC[C@@H]3OCCN(Cc4ccncc4)[C@H]3CC2)s1 was tested. Which INHIBITION did it give?
Its INHIBITION is 58.3%.

CCN(CC)[C@@H]1CN(Cc2nccn2C)[C@@H]2CCCO[C@H]12 was tested. Which INHIBITION did it give?
The INHIBITION was 20.1%.

CN(C)C(=O)c1cc(-c2ccncc2)[nH]n1 was tested. Which INHIBITION did it give?
The INHIBITION was -8.28%.

With Clc1ccc(-n2cc(CNC3CCc4ncnn4C3)cn2)cc1 (configuration not stated) as the compound, how does the INHIBITION read?
The INHIBITION was 51.3%.

Which INHIBITION does the source give for Cc1cnc(NCc2cnn(C)c2)nc1-c1cnn(C)c1 here?
Its INHIBITION is 61.2%.

How did the INHIBITION turn out when CC(C(=O)N1CCCN(Cc2ccc(C#N)cc2)CC1)n1cncn1 (configuration not stated) was run?
The INHIBITION was 27.65%.

O=C([C@H]1CCCO1)N1CCC2(CC1)Cc1ccccc1CNC2=O was tested. Which INHIBITION did it give?
Its INHIBITION is 7.7%.

For c1ccc(CN2CCC3(COCc4cnc(NCC5CC5)nc43)C2)cc1 (configuration not stated), which INHIBITION is on record?
Its INHIBITION is 43.9%.

Which INHIBITION does the source give for c1cncc(OC[C@@]23CCC[C@@H]2CN(CC2CCOCC2)C3)c1 here?
Its INHIBITION is 47.4%.

Which INHIBITION does the source give for CC(C)CCN1CCNC(=O)C1CC(=O)NCCc1cc(O)ncn1 (configuration not stated) here?
The INHIBITION was 12.8%.

How did the INHIBITION turn out when COCc1c(Cl)cccc1NC(=O)CNC(=O)C(C)(C)C was run?
Its INHIBITION is -17.8%.

How did the INHIBITION turn out when Cc1ccc(NC2CCN(C(=O)CCNc3ncccn3)CC2)nn1 was run?
Its INHIBITION is -24.2%.

With CCCc1cc(C(=O)NCCN2CCCS2(=O)=O)[nH]n1 as the compound, how does the INHIBITION read?
The INHIBITION was -40.96%.

With Cc1cc(NC(=O)CC2(Cn3cnnn3)CCCCC2)nn1C as the compound, how does the INHIBITION read?
Its INHIBITION is 39.1%.
